Source: PubChem (Broad Institute)
aSyn 5UTR act = Activators working through SNCA 5'UTR binding (MLPCN). alpha-synuclein 5'UTR reporter, activators screen. activity score, % (tested at 7.5 µM), hits read low. 7.1% of 300,000 active. AID 1814; in the data active = activity score below about -60%
Starred values were filed as active, the others as inactive. A selection follows.

SMILES | aSyn 5UTR act
CCc1ccc(/C=C2\SC(=S)N(CCC(=O)Nc3cc(C)on3)C2=O)cc1 | 69
Cc1cc(N/C=C/C(=O)c2ccccc2)ccc1Br | -78*
O=C(O)c1cccc(N/N=C/c2cccs2)c1 | 96
c1ccc(-n2ncc3c(N4CCCCC4)ncnc32)cc1 | 94
Cc1ccccc1OCC(=O)Nc1ccc2c(c1)OCCO2 | -180*
CCOc1ccc(N2C(=O)/C(=C/c3ccccc3)N=C2SC)cc1 | -89*
O=[N+]([O-])c1ccccc1/C=N\N1CCN(c2ccccc2)CC1 | -201*
O=C(O)c1ccccc1NN=C1CCCCC1 | -192*
O=C(Oc1ccc2ccccc2c1Cl)N1CCCC1 | -79*
Cc1ccnc(NC(=O)c2cccs2)c1 | -118*
O=C(NC1CCCC1)c1ccc([N+](=O)[O-])s1 | -153*
Cc1ccc(CSc2ccc(-c3cccs3)nn2)cc1 | -99*
c1ccc2oc(SCc3cn4ccsc4n3)nc2c1 | -122*
CC(C)c1ccc(NC(=O)c2sccc2-n2cccc2)cc1 | -146*
O=C1C(Cl)=C(NCCN2CCCCC2)C(=O)c2ccccc21 | 54
CSc1nnc2c(n1)c(C)nn2-c1cccc(C)c1 | -172*
COc1ccc(CNC[C@@H](CCCCN(C)Cc2ccc(OC)cc2)N2C[C@H](c3ccccc3)N(CCc3ccc(Cl)c(Cl)c3)C(=O)C2=O)cc1 | 92
Cc1cccc(-n2ncc3c(N4CC(C)CC(C)C4)ncnc32)c1 (stereo not drawn) | -109*
O=C(N/N=C\c1cccc(OC(=O)c2ccco2)c1)c1ccc2c(c1)OCO2 | -65*
Oc1oc(-c2ccccc2)nc1C=NCc1ccccc1 | -133*
COc1ccc(CCNC(=O)c2ccc3nc(N4CCCCC4)sc3c2)cc1OC | -131*
O=C(Nc1ccccc1)Nc1ccc2ncoc2c1 | -119*
Cc1cccc(NC(=O)Nc2ccccn2)c1C | -71*
CC(=O)c1ccc(NC(=O)Nc2ccc(Cl)cc2)cc1 | -193*
Cc1cc(=O)n2cc(-c3ccccc3)nc2[nH]1 | -70*
SMILES | aSyn 5UTR act
O=c1oc2ccccc2n1CCCOc1ccccc1 | -73*
N#Cc1c(NC(=S)NC(=O)c2ccccc2)sc2c1CCCC2 | -96*
CC1OC(Nc2ccc(N=Nc3ccccc3)cc2)C(O)C(O)C1O (stereo not drawn) | -63*
Cc1cc(C(=O)COC(=O)c2ccccc2O)c(C)n1Cc1cccs1 | 93
O=C(Nc1ccc2c(c1)Cc1ccccc1-2)c1ccco1 | -160*
O=C(CCN1C(=O)/C(=C/c2ccccc2F)SC1=S)NC1C=CS(=O)(=O)C1 (stereo not drawn) | -62*
O=C(NCCC1=CCCCC1)c1cnc2n(c1=O)CCS2 | -108*
COc1cccc2oc3cc(C#Cc4ccccn4)ccc3c(=O)c12 | -194*
O=C(/C=C/Nc1cccc([N+](=O)[O-])c1)c1cccs1 | -279*
O=C(CSc1nc2cc(Cl)ccc2s1)c1ccco1 | -210*
COc1cccc(NC(=O)NCCC2=CCCCC2)c1 | -183*
Nc1nc(-c2ccccc2)cs1 | -97*
CC(C)CC1NC(=O)N(CC(=O)c2ccc3c(c2)OCCO3)C1=O (stereo not drawn) | -115*
CCc1ccc(C2CC(c3ccco3)=NN2S(C)(=O)=O)cc1 (stereo not drawn) | -89*
Cc1ccc2oc(-c3ccccc3)nc2c1 | -188*
O=C(Nc1ccn(Cc2ccccc2F)n1)c1ccc(COc2cccc(Br)c2)cc1 | -150*
COc1ccc(NC(=O)CN2CCC(C)CC2)c([N+](=O)[O-])c1 | -68*
Cc1[nH]c2ccccc2c1C(=O)C(=O)Nc1ccc2c(c1)OCCO2 | -126*
COC(=O)c1ccc(-c2noc(CN3C[C@H]4CC[C@H]3C4)n2)cc1 | -119*
COc1ccc2c(c1)c(/C=N/Nc1ccc(C(=O)O)cc1)c(C)n2C | -75*
Cc1ccnc(S(=O)(=O)Cc2ccc([N+](=O)[O-])cc2)n1 | -70*
Cc1occc1C(=O)N/N=C/c1ccc(OCc2ccccc2)cc1 | -138*
O=CC1=C(c2ccccc2)Oc2ccccc2O1 | -62*
Cc1ccc(-n2c(C)nc3oc4ccccc4c(=O)c3c2=O)cc1 | -241*
C=CCc1cccc(C=Nc2cccn3cc(-c4ccccc4)nc23)c1O | -89*
SMILES | aSyn 5UTR act
CCCC(=O)N(C)c1nnc(-c2ccc(OC)cc2)s1 | -129*
CCC1CSC(Nc2ccc(C(=O)/C=C/c3ccc(Oc4ccccc4)cc3)cc2)=N1 (stereo not drawn) | -88*
COc1cccc(NC(=O)Nc2cccs2)c1 | -80*
CC(C)c1ccc(NC(=O)COc2ccc(F)cc2C(=O)c2cnn(-c3ccccc3)c2)cc1 | -115*
CC1CCN(CCCNC(=O)c2ccc3c(=O)n(CCc4ccccc4)c(=O)[nH]c3c2)CC1 | -74*
Cc1cc(/C=N/n2cnnc2)c(C)n1-c1ccc(OCc2ccccc2F)cc1 | -82*
COc1ccc(-c2noc(-c3ccoc3C)n2)cc1 | -143*
CCCCC(=O)/C=C/n1c(=S)oc2ccccc21 | -151*
O=c1c(/C=C(\O)c2ccccc2)nc2ccccc2n1-c1ccccc1 | -127*
CC(/C=N/NC(=O)C(O)c1ccccc1)=C\c1ccccc1 (stereo not drawn) | -81*
CCCCCc1nc2c(C#N)c(-c3ccc(Cl)cc3)ccn2n1 | -65*
COc1cc(/C(C)=N/NC(=O)CSc2nncn2C)ccc1OCc1ccccc1Cl | -83*
CCC(NC(=O)Nc1nnc(C(F)(F)F)s1)(C(F)(F)F)C(F)(F)F | 109
CCc1ccc(-c2cc(C(=O)Nn3cnnc3)c3ccccc3n2)cc1 | 74
Cc1ccc(Cn2ccc(NC(=O)c3nn(C)cc3Cl)n2)cc1 | -112*
CN1C=C/C(=C\c2cc[n+](C)c3ccccc23)c2ccccc21 | 74
O=C(CN1CC[n+]2c(-c3cccs3)csc21)c1ccc(-c2ccccc2)cc1 | -65*
Fc1cccc(Cl)c1/C=N/Nc1ccccn1 | -235*
NC(=O)COc1ccc2cc(-c3ccccc3)c(=O)oc2c1 | -87*
Cn1c(C(=O)NCCc2c[nH]c3ccccc23)cc2sccc21 | -237*
COc1cccc(C2=NO[C@@H]3C(=O)N(c4ccc5c(c4)OCCO5)C(=O)[C@H]23)c1OC | -81*
COc1c(C(=O)Nc2nnc(C3CC3)s2)csc1Cl | -97*
CCc1nnc(NC(=O)c2sc3nc4c(cc3c2N)CCCCC4)s1 | -138*
COc1cccc(/C=N/NC(=O)c2c(-c3ccccc3)noc2C)c1O | 58
COc1cc(NC(=O)c2ccccc2F)ccc1NC(=O)c1cc2ccccc2o1 | -67*
SMILES | aSyn 5UTR act
COc1ccccc1C(=O)NC1CCCCCCC1 | -71*
COc1cccc(CNC(=O)CCC2CCCN(C(=O)c3cc4ccccc4o3)C2)c1 (stereo not drawn) | -78*
CCOC(=O)c1ccc(NC(=O)C2C3CCCCC32)cc1 (stereo not drawn) | -184*
c1ccc2oc(NC3=NCN(C4CCCCC4)CN3)nc2c1 | -174*
Brc1ccc(-c2csc(/N=C/N3CCCC3)n2)cc1 | -94*
O=C(Nc1ccc2[nH]ncc2c1)c1ccc(F)cc1 | -90*
O=C(/C=C\Nc1ccc2c(c1)OCO2)c1ccc2c(c1)OCO2 | -175*
COc1cc(/C=C(/C(=O)c2cccs2)c2nc3ccccc3[nH]2)ccc1O | -86*
NS(=O)(=O)c1cc2c(cc1Cl)NC(C1C[C@H]3C=C[C@@H]1C3)NS2(=O)=O (stereo partly drawn) | -80*
COc1ccc(NC(=O)c2ccccc2)c([N+](=O)[O-])c1 | -144*
O=C(CSc1nnc(-c2ccccc2Cl)o1)Nc1ccc2c(c1)OCCO2 | -137*
O=C(Nc1ccc2c(c1)OCCO2)c1cnc2n(c1=O)CCS2 | -75*
O=C(c1cc(-c2ccc(F)cc2)on1)N1CCOCC1 | -111*
COc1cc(Cl)c(C)cc1NC(=O)c1cccc(OC)c1OC | -137*
OC(CNc1ncnc2sccc12)c1ccccc1 (stereo not drawn) | -97*
CC(C)(C)Nc1ncnc2c1cnn2-c1ccccc1 | -104*
